Among the data in PubChem BioAssay (NCI) are growth values, retold here.

This is part of a sample that, as a whole, favours compounds with a hit. Of some 83,000 tested, about 20% had one in any assay.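 Interpretation: 100, growth as untreated; towards 0, rising growth inhibition; 0, no net growth; 0 to -100, cell death. Compounds scoring below 10 were considered active.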 Unmarked numbers belong to inactive results. Active and inactive are the calls of the source.

This assay concerns HL-60(TB) leukemia. Nature of the assay: NCI-60 one-dose screen, 48 h (100 = growth as untreated, 0 = no growth, -100 = all killed). As to conditions: 10 µM unless noted.
Regarding `O=c1c2c3c(sc2n2cnnc2n1Cc1ccccc1)CCCC3`, the growth is 84.3%.

For the compound `NCCNc1nc(-c2ccccc2)nc2nc(-c3ccccc3)oc12`, the growth was 97.9%.

For `Nc1n[nH]c(=S)n1-c1ccc(Cl)cc1`, the growth is 82.6%.

In the case of `Cc1c2cnccc2c(C)c2c1c1cc(O)ccc1n2C(C)C`, the growth is 0.765% (active).

For the compound `O=C(NCCNc1nccc(-c2c(-c3cccc(O)c3)nc3sccn23)n1)c1ccccc1O`, the growth is 59.8%.

With `C=C1CC[C@@H]2[C@](C)(COC(C)=O)[C@H](OC(C)=O)CC[C@@]2(C)[C@@H]1CC(Nc1ccc(S(=O)(=O)Nc2nc(C)cc(C)n2)cc1)C1=CCOC1=O` (some centres not stated), the growth was 21.7%.

Regarding `CC(C)Cc1ccc(C(C)C(=O)NCc2ccc(Cn3c(=O)sn(-c4ccc(Cl)cc4)c3=O)cc2)cc1` (configuration not stated), the growth is 95.8%.

Turning to `Nc1ccc(-c2csc(-n3[nH]c(=O)ccc3=O)n2)cc1`, the growth was 97.1%.

Consider `Cc1nn2c(/C=C3/C(=O)Nc4cc(Cl)ccc43)c(-c3ccccc3)nc2s1`, for which the growth was 32.2%.

For the compound `C=C1C(=O)O[C@H]2[C@H]1CC/C(COC(=O)c1cc3cc(F)ccc3[nH]1)=C\CC[C@@]1(C)O[C@@H]21`, the growth was -32.6% (active).

Consider `Oc1[nH]c2ccccc2c1/C=c1/cc2c(c(-c3ccc(C(F)(F)F)cc3)n1)=Nc1ccccc1-2`, for which the growth is 19.2%.

Regarding `N#Cc1c(-c2ccccc2)nc(SCC(O)CN2CCOCC2)nc1N1CCOCC1` (configuration not stated), the growth is 72.2%.

`CNc1ccc(Br)cc1-c1n[nH]c(=O)[nH]c1=O`: the growth is 104%.

`CNC(=O)c1cc(Oc2ccc3nc(NC(=O)Nc4ccc(CN5CCOCC5)c(C(F)(F)F)c4)sc3c2)ccn1`: the growth was 17.1%.

In the case of `COc1ccccc1/C=C1\COc2ccc(O)c(O)c2C1=O`, the growth was -21.9% (active).

Regarding `COc1ccc(-c2nc(SCCC(C)C)nc(Nc3ccc(C(=O)O)cc3)c2C#N)cc1`, the growth is 71.6%.

Regarding `O=C1c2ccccc2C(=O)c2c(NCCN=Cc3c(O)ccc4ccccc34)cccc21`, the growth was 66.3%.

`O=C(N/N=C/c1cc([N+](=O)[O-])ccc1O)c1cccc2ccccc12`: the growth is -14% (active).

As for `Cn1c(C(N)=O)cc2c1-c1nc(Nc3ccccc3)ncc1CCC2`, the growth is 40.6%.

For `CC[C@@H]1NC(=O)[C@H]([C@H](O)[C@H](C)C/C=C/c2ccc(CN3C(=O)C(C)=C(C)C3=O)cc2)N(C)C(=O)[C@H](C(C)C)N(C)C(=O)[C@H](CC(C)C)N(C)C(=O)[C@H](CC(C)C)N(C)C(=O)[C@@H](C)NC(=O)[C@H](C)NC(=O)[C@H](CC(C)C)N(C)C(=O)[C@H](C(C)C)NC(=O)[C@H](CC(C)C)N(C)C(=O)CN(C)C1=O`, the growth is 81.2%.

Regarding `CN(CCCN(C)CCC1CCCCC1)CCC1CCCCC1`, the growth was 116%.

Regarding `COc1ccc(C(=O)OC2C(OC3C(O)COC(O[C@H]4C[C@H]5[C@@H]6CC=C7C[C@@H](O)CC[C@]7(C)[C@H]6CC[C@]5(C)[C@H]4[C@H](C)C(=O)CCC(C)C)C3OC(N)=O)OCC(O)C2O)cc1` (some centres not stated), the growth was -36.9% (active).

Take `O=C(/C=C/c1ccc(Cl)cc1)c1ccc(Cl)cc1`: the growth was 69.2%.

Take `COc1cccc(/C=N/NC(=S)NC2CC3CCC2C3)c1O` (configuration not stated): the growth was 71.3%.

On to `Cc1ccc(S(=O)(=O)N(CCc2ccc(Cl)cc2)S(=O)(=O)c2ccc(C)cc2)cc1`, for which the growth was 85.3%.

For the compound `NCC(O)C(O)C(O)C(O)CO` (configuration not stated), the growth is 114%.

Regarding `C/C(=N\OC(=O)Nc1cccc(Cl)c1)c1ccccc1`, the growth was 110%.
